96 molecules from PubChem BioAssay AID1063 (University of Pittsburgh Molecular Library Screening Center, 2008) can be followed below.

The campaign covered roughly 200,000 compounds. About 18,000 (9%) were called active. Cut-off read from the data, not from the text of the source: active = inhibition above about 50%; inactive = the rest. The list comes from a sample in which actives are over-represented; it also holds similar structures and randomly drawn compounds.

Broadly, the inhibition is the drop in the measured response relative to a control, in per cent.

A short description of this assay: antileishmanial activity against promastigotes – primary screen (AID 1063).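 Note: promastigotes grown with compound for 44 hours at 28 °C.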 Conditions: Leishmania major promastigotes, resazurin fluorescence viability; at 10 µM; hits give high values.
On to `CN(Cc1ccccc1)c1nc2c(c(=O)[nH]c(=O)n2C)n1CCSc1nc2ccccc2[nH]1`, for which the inhibition was 95% (active).
For the molecule `Cc1ccc(CNC(=O)CC2Sc3ccccc3NC2=O)cc1` (stereo unspecified), the inhibition was -7.06% (inactive).
For `Cn1c(CCC(=O)OCC(=O)NCc2ccccc2Cl)nc(=O)c2ccccc21` the value was -0.71% (inactive).
For `CCC1CCCCN1S(=O)(=O)Cc1ccccc1Cl` (stereo unspecified) the value was 3.99% (inactive); for `Cc1cccc(C)c1NC(=O)C1CCCN1C(=O)OC(C)(C)C` (stereo unspecified), -5.04% (inactive); for `C/C(=C\C(=O)c1cccnc1)Nc1ccc(C)c(C)c1`, 20.1% (inactive).
Turning to `CCOC(=O)Cc1csc(NC(=O)Nc2ccccc2)n1`, the inhibition is 0.22% (inactive).
In the case of `Cc1ccc(OCC(=O)NC(C)c2ccccc2)c([N+](=O)[O-])n1` (stereo unspecified), the inhibition is 11.1% (inactive).
For `Cc1ccccc1N1CCN(CCCOc2ccc3c(C)cc(=O)oc3c2)CC1`, the inhibition is 42.5% (inactive).
Regarding `Cc1onc(C(=O)NN)c1C(=O)N1CCN(C(c2ccccc2)c2ccccc2)CC1`, the inhibition is -5.09% (inactive).
Under `COC(=O)c1ccc(-n2cnc3ccccc32)nc1` stands 25% (inactive); under `Cc1c(NC(=O)C(C)OC(=O)c2cc3c4ccccc4n(C)c3s2)c(=O)n(-c2ccccc2)n1C` (stereo unspecified), 88.6% (active).
As for `CCOc1ccc2nc(C(=O)N3CCCC(C)C3)sc2c1` (stereo unspecified), the inhibition is 41.6% (inactive).
On to `CC(=O)Nc1ccc(Nc2c([N+](=O)[O-])cc(S(C)(=O)=O)cc2[N+](=O)[O-])cc1`, for which the inhibition was 10.8% (inactive).
On to `O=C(CSc1ccc(/C=N/NC(=O)c2cccc(F)c2)o1)Nc1ccccc1`, for which the inhibition is -5.63% (inactive).
Turning to `COc1ccc(CC(=O)N/N=C(\C)c2ccccn2)cc1`, the inhibition is 75.9% (active).
Under `CC(NCc1nc2ccccc2n1C)C12CC3CC(CC(C3)C1)C2` (stereo unspecified) stands 12.4% (inactive); under `COc1ccc(-c2cn3cccnc3n2)cc1`, 10.2% (inactive); under `Cc1c(CN2CCCCC2)c(O)n(CCO)c(=O)c1C#N`, 3.34% (inactive).
`CC(=O)Nc1ccc(OCCC[n+]2cccc(C(=O)[O-])c2)cc1`: the inhibition was 0.17% (inactive).
For the molecule `Cc1ccc(C(C(=O)NC2CCCC2)N(Cc2ccco2)C(=O)CCC(=O)Nc2ccccn2)cc1` (stereo unspecified), the inhibition was -1.72% (inactive).
As for `C/C(=N\NC(=O)c1cc2c(s1)CCC(C)C2)c1cccnc1` (stereo unspecified), the inhibition is 13% (inactive).
Regarding `CNS(=O)(=O)c1ccc(N2CCCC2=O)c([N+](=O)[O-])c1`, the inhibition is -4.3% (inactive).
`COc1cc(S(=O)(=O)N(Cc2cccs2)C2CC2)ccc1-n1cnnn1`: the inhibition is 99.8% (active).
Turning to `CC1(C)CC(=O)c2ccc(O)cc2O1`, the inhibition is -5.54% (inactive).
For `CCOC(=O)c1cnc(-n2nc(C)cc2C)nc1NNc1cc(C)nc(-c2ccccc2)n1` the value was 100% (active); for `COc1ccc(C/C(N)=N/OC(=O)c2ccco2)cc1OC`, -5.88% (inactive).
For `Fc1ccccc1N=C1Nc2cccc3cccc1c23` the value was 8.76% (inactive); for `OC(c1nnc(-c2ccccc2)o1)c1cccs1` (stereo unspecified), 0.18% (inactive).
`S=C(Cc1ccc(Cl)cc1)N1CCOCC1`: the inhibition is 1.84% (inactive).
As to `O=C(Cn1c(N2CCN(C/C=C/c3ccccc3)CC2)nc2ccccc21)c1ccccc1`, the inhibition is 53.2% (active).
In the case of `Cc1cc2cc(CNC(=O)c3cccs3)ccc2[nH]1`, the inhibition is -4.21% (inactive).
As for `COc1ccc(N(CC(=O)N/N=C/c2cccs2)S(=O)(=O)c2ccc(OC)c(OC)c2)cc1`, the inhibition was 3.63% (inactive).
Take `COc1ccc(Cl)cc1C(=O)NNC(=S)NC1CCCC1`: the inhibition is 17.1% (inactive).
Regarding `CCC(CC)c1nnc(NC(=O)c2nn(C)c(=O)c3ccccc23)s1`, the inhibition was 8.15% (inactive).
For `Cc1ccc(C(=O)OCC(=O)NCc2ccc3c(c2)OCO3)s1` the value was -5.96% (inactive); for `CC(C)(C)c1ccc(C(=O)NCc2nnc(SCC(=O)N3CCCc4ccccc43)n2-c2ccccc2)cc1`, -4.1% (inactive); for `Cc1cc(=O)oc(C)c1C(=O)NCCN(C)Cc1ccccc1`, 9.38% (inactive).
Under `C/C(=N/Nc1ccc(Cl)cc1)c1cnnc(-c2ccccc2)n1` stands 2.35% (inactive); under `CN1CCN(CC(=O)C23CC4CC(CC(C4)C2)C3)CC1`, 88.5% (active); under `COc1ccc(-n2c(C)nn(CC3CC3)c2=O)cc1`, -6.72% (inactive).
Take `O=C(O)c1ccc(NC(=O)c2cccs2)cc1`: the inhibition was -4.2% (inactive).
On to `COC(=O)CC1=NN(c2ccccc2)C(=O)C1`, for which the inhibition is -3.08% (inactive).
Regarding `CCN(CC)S(=O)(=O)c1ccc(OC(C)C)c(N)c1`, the inhibition was -4.13% (inactive).
Regarding `Cc1cc(C(=O)CCl)c(C)n1CC1COc2ccccc2O1` (stereo unspecified), the inhibition is 101% (active).
On to `C=CCN(c1ccc(C(N)=O)cc1)S(C)(=O)=O`, for which the inhibition was -6.04% (inactive).
In the case of `COc1cc(NC(=O)c2cccnc2SC)cc(OC)c1`, the inhibition was 1.73% (inactive).
For `CSc1ccccc1NC(=O)CN(C)CC(=O)Nc1cccc(Br)c1` the value was 18.6% (inactive).
In the case of `CCc1nnc(NC(=O)Cc2cccs2)s1`, the inhibition was -5.86% (inactive).
For `Cc1cc(C)n(-c2ccc3nncn3n2)n1` the value was -5.45% (inactive); for `COc1cccc2cc(S(=O)(=O)c3ccc(C)cc3)/c(=N/NS(=O)(=O)c3ccc(C)cc3)oc12`, -0.64% (inactive).
On to `COc1ccc(Cl)cc1NC(=O)C(C)N1CCc2ccccc21` (stereo unspecified), for which the inhibition is 16.9% (inactive).
For `COc1ccc(C2Nc3ccccc3C(=O)N2Cc2ccccc2)cc1Cn1nnc2ccccc21` (stereo unspecified) the value was 97% (active).
Take `CCc1ccc(-n2c(=S)sc3c(=O)n(-c4ccccc4OC)c(=S)[nH]c32)cc1`: the inhibition is -0.77% (inactive).
As to `Cc1cc(=O)[nH]c(N/N=C/c2c(C)nn(-c3ccccc3Cl)c2Cl)n1`, the inhibition was -2.53% (inactive).
For the molecule `Cc1nc(N=C(N)N)nc2c(C)cccc12`, the inhibition is 99.5% (active).
On to `CCOC(=O)CSc1nc2ccc(C)cc2[nH]1`, for which the inhibition was -4.89% (inactive).
For the molecule `CC(C)Oc1ccc(Cc2n[nH]c(=S)n2Cc2ccccc2)cc1Cl`, the inhibition is 4.91% (inactive).
As for `COc1ccc(OCCCn2cccc2/C=C2/C(=N)N3OC(C)=CC3=NC2=O)cc1`, the inhibition was 21.9% (inactive).
`CN(c1ccccc1)S(=O)(=O)c1ccc(Cl)c(C(=O)NCCc2c[nH]c3ccccc23)c1`: the inhibition was 95.2% (active).
Under `Oc1ccc(-c2nncn2-c2ccccc2)cc1` stands -8.74% (inactive).
On to `CCCN(CCC)c1ccc(C(O)c2nnc(-c3ccccc3)o2)cc1` (stereo unspecified), for which the inhibition was 13.2% (inactive).
With `CCc1nc2ccccc2c(C(=O)NCc2ccc(OC)cc2)c1C`, the inhibition is -2.62% (inactive).
Take `Cc1nc(Nc2ccc(S(=O)(=O)N3CCCC3)cc2)c2nnn(Cc3ccccc3)c2n1`: the inhibition was 0.17% (inactive).
Consider `O=C(N1CCCC1)C12CC3CC(C1)CC(C(=O)N1CCCC1)(C3)C2`, for which the inhibition was -2.33% (inactive).
Under `COCCNC(=O)CCCn1c(=O)c2ccccc2n(Cc2cccc([N+](=O)[O-])c2)c1=O` stands 4.7% (inactive); under `Cc1cc2cc3c(cc2nc1SCC(=O)Nc1c(C)cccc1C)CCC3`, 78.9% (active).
As for `Oc1ccc(CNc2ccccc2O)cc1`, the inhibition was 98.9% (active).
Under `CN(C)CCCNC(=S)NCc1ccc(Cl)cc1` stands -5.52% (inactive); under `Cc1ccc(NC(=O)CN2CCc3ccccc3C2)cc1`, -2.33% (inactive); under `CN(CC(=O)Nc1ccccc1[N+](=O)[O-])Cc1ccc(Br)cc1`, 5.69% (inactive).
Under `Cc1ccc(N2C(=O)C(CC(=O)Nc3cccc(F)c3)N(CCc3ccncc3)C2=O)cc1` (stereo unspecified) stands 1.18% (inactive).
For `O=C(NCc1ccc(Cl)cc1)NCc1ccc(Cl)cc1`, the inhibition is -7.12% (inactive).
As to `Cc1cccn2c(=O)c3cc(C#N)c(=NC(=O)c4cccnc4)n(CC4CCCO4)c3nc12` (stereo unspecified), the inhibition is 16.8% (inactive).
Under `O=C(NCCCn1ccnc1)C(=O)c1cn(CC(=O)N2CCCCCC2)c2ccccc12` stands 10.8% (inactive).
Under `Cc1ccc(N=C2NC(=O)c3cccc([N+](=O)[O-])c32)cc1` stands -1.43% (inactive).
For the molecule `Cn1c(=O)c2c(nc(NCCc3ccccc3)n2Cc2ccccc2)n(C)c1=O`, the inhibition was 15.1% (inactive).
Regarding `COc1ccc(NC(=O)Nc2ccc3nsnc3c2)cc1`, the inhibition was 5.81% (inactive).
With `CCN(CC)Cc1nc2sc(C)c(C)c2c(=O)[nH]1`, the inhibition was -6.68% (inactive).
In the case of `CCN1C(=O)/C(=C2\SC(N3CCCCC3)=NC2=O)c2ccccc21`, the inhibition was 74.1% (active).
For `O=C1CSC(c2ccccc2)N1c1nc(-c2ccc(Cl)cc2Cl)cs1` (stereo unspecified), the inhibition is -6.37% (inactive).
For `CCOc1ccc2c(c1)C(c1ccc(C)cc1)=NNC(c1ccc(C)cc1)=N2`, the inhibition is 17.4% (inactive).
For the molecule `COc1cccc(N2CC(C(=O)Nc3c(C)cccc3C)CC2=O)c1` (stereo unspecified), the inhibition is 2.01% (inactive).
For the molecule `Cc1cnc(C(=O)N2CCCC(C(=O)c3ccc(C(F)(F)F)cc3)C2)cn1` (stereo unspecified), the inhibition was 3.62% (inactive).
Consider `CS(=O)(=O)n1nc(-c2ccco2)nc1N`, for which the inhibition was -6.28% (inactive).
As to `O=C(/C=C/c1ccc([N+](=O)[O-])cc1)NCCSCc1ccco1`, the inhibition was 62.9% (active).
`COc1ccc([N+](=O)[O-])cc1NC(=O)CCc1ccccc1`: the inhibition was -3.05% (inactive).
For `Cc1cc(-c2csc(N)n2)c(C)n1Cc1ccccc1` the value was 7.08% (inactive); for `O=c1c2sccc2nc(SCc2cc(=O)n3ccccc3n2)n1-c1ccc(Br)cc1`, 12.1% (inactive).
Under `COc1ccc(CNC(=O)CN(Cc2ccc(Cl)cc2)S(C)(=O)=O)cc1` stands 57.5% (active).
For `Cc1nc2ccccc2n1CC(=O)N/N=C/c1cccnc1`, the inhibition is -4.45% (inactive).
Under `Cc1cccc(N2CCN(c3ccc(NC(=O)/C=C\C(=O)O)cc3)CC2)c1` stands -2.44% (inactive).
Consider `CCCn1c(N)c(C(=O)CSc2nc3ccccc3c(=O)n2-c2ccc(OC)cc2)c(=O)[nH]c1=O`, for which the inhibition was -3.93% (inactive).
As to `CCOc1cc(NC(=O)CCl)c(OCC)cc1NC(C)=O`, the inhibition is 5.77% (inactive).
For `CN(C)/C=C/C(=O)c1cnc2sccn2c1=O`, the inhibition was -6.23% (inactive).
Take `CC(C)C(=O)Nc1c(O)c2ccccc2[nH]c1=O`: the inhibition is -11.4% (inactive).
